# MCL1 BIM primary – MCL1-BIM-BH3 interaction inhibition (human) | 0.68% of 320,000 active | GST-MCL1 / FITC-Bim-BH3 fluorescence polarization | inhibition, % at 10.9 µM;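 active = inhibition above the mean inhibition of all tested compounds plus 3 SD, set per campaign, cut at about 40% in these data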;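 note: 0% = DMSO wells and 100% = unlabeled Bim-BH3 peptide control; higher means more loss of mP so more displacement of Bim peptide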
# GLD-1 TGE inh – GLD-1-TGE RNA interaction inhibition (C. elegans) | 0.44% of 320,000 active | purified GLD-1 + fluorescein TGE RNA, fluorescence polarization | Q17339 | inhibition, % at 5.96 µM | AID 2280;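 active = percent inhibition above a per-plate cutoff, the plate mean of test compounds plus 3 SD, cut at about 30% in these data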;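 note: 0% = DMSO wells with GLD-1 and probe and 100% = wells lacking GLD-1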
# Target sequence (Q17339 whole entry, looked up): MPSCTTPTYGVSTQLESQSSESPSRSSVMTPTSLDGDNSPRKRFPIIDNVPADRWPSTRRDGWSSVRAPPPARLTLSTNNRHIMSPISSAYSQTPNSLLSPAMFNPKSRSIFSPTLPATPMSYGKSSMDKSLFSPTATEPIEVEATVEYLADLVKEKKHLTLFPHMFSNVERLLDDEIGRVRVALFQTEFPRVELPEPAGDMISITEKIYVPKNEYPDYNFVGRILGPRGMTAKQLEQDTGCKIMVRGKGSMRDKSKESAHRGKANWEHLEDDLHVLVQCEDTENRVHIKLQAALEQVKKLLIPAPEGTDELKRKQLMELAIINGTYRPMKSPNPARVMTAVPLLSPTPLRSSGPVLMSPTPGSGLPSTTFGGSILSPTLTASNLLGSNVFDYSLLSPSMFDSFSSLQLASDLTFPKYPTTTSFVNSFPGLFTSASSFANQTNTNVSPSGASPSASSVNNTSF
# Mcl1-Bid inh – Mcl-1/Bid interaction inhibition; AID 1021; 0.97% of 220,000 active; TR-FRET Mcl-1/Bid-Dy647 peptide binding, 1536-well; Q07820; inhibition, % at 21.7 µM;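 active = compounds that cut the binding signal by more than half at the single screening dose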;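 note: His-tagged Mcl-1 with europium anti-His antibody binding Bid BH3 peptide; 0% = Mcl-1 plus peptide wells and 100% = peptide-only wells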
# Mcl1 Noxa PPI – disrupts binding of human Mcl-1 to Noxa peptide; Q07820; TR-FRET Mcl-1/Noxa peptide binding, 2 h; inhibition, % at 21.7 µM; 1.5% of 220,000 active;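 active = compounds that cut the protein-peptide binding signal by more than 50% relative to plate controls in a single-dose test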;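 note: His-tagged Mcl-1 with rhodamine Noxa BH3 peptide and terbium anti-His antibody; 0% = Mcl-1 plus Noxa peptide wells and 100% = peptide-only wells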
# BCLXL inh – Bcl-xL (human) inhibition | GST-Bcl-xL / FITC-Bim BH3 peptide fluorescence polarization | inhibition, % at 10.9 µM | 0.7% of 320,000 active;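 active = inhibition above the mean of all tested compounds plus 3 SD, cutoff set per campaign, cut at about 30% in these data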;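 note: 0% = DMSO wells and 100% = unlabeled Bim-BH3 peptide competitor; inhibitors lower millipolarization by displacing the labeled peptide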
# Mcl-1 Bim block – human Bim-Mcl-1 interaction inhibition. Bead-based flow cytometry, Bim peptide-Mcl-1 binding. Q07820. 0.1% of 190,000 active. inhibition, % at 10 µM; in the data active = inhibition above about 40%;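 note: 0% = no compound tracer wells and 100% = peptide blocker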
# Active calls of the source: *; . = not tested or not shown. This is a sample that favours compounds with a hit; in the whole collection about 2.3% have one here.
SMILES,MCL1 BIM primary,GLD-1 TGE inh,Mcl1-Bid inh,Mcl1 Noxa PPI,BCLXL inh,Mcl-1 Bim block
CCOC(=O)c1cc2c(=O)n3cccc(C)c3nc2n(Cc2ccco2)c1=NC(=O)c1cccnc1,.,.,-14,69*,.,13
Cc1ccc(S(=O)(=O)N2CCC(C(=O)OCC(=O)N3CC(C)CC(C)C3)CC2)cc1C (stereo unspecified),5,2,.,.,3,.
O=C(NCC1COc2ccccc2O1)C1CCN(S(=O)(=O)c2ccc(Cl)cc2)CC1 (stereo unspecified),1,3,.,.,2,.
CC(=O)Nc1ccc(-n2cc(-c3ccccc3)[nH]c2=S)cc1,6,8,-31,53*,8,-7
CC(C)OC(=O)c1c(N)n(CCCN2CCOCC2)c2nc3ccccc3nc12,8,2,-15,-4,7,0
COc1ccccc1CNC(=O)CN1C(=O)NC2(CCC(C)CC2)C1=O (stereo unspecified),.,-1,.,.,.,.
COc1ccccc1OCCNC(=O)Cc1ccc(Cl)c(Cl)c1,7,4,-13,9,5,-3
COc1ccc(N2C(=O)[C@@H]3[C@H](C2=O)[C@H]2c4ccccc4C=CN2[C@@H]3C(C)=O)cc1,26,22,-6,6,34*,-1
CN1CCC23c4ccccc4NC1C21CCN(C)C3Nc2ccccc21,-1,9,.,.,2,.
COCCN1C=C2C(=O)C(C)(OC(=O)CCC(=O)OC)C(=O)C(Br)=C2C=C1c1ccc(OC)cc1 (stereo unspecified),44*,18,.,.,37*,.
COc1ccc(C(=O)O)cc1NC(=S)NC(=O)c1ccc(-c2ccc(Cl)cc2)o1,.,.,10,75*,.,0
Cc1ccc2cc3c(N)c(C(=O)N4CC(=O)Nc5ccccc54)sc3nc2c1,-19,-12,8,58*,-6,0
O=c1/c(=C/c2ccc(O)c([N+](=O)[O-])c2)sc2nc3ccccc3n12,.,.,28,80*,.,-2
Nc1nc(CSc2nc3ccccc3s2)nc(Nc2ccccc2)n1,4,11,14,73*,6,-5
CCN(CC)c1ccc2cc(-c3nnc(-c4ccccc4)o3)c(=O)oc2c1,-46,-140,6,-2,-6,-15
CCN(CC)S(=O)(=O)c1cccc(NC(=O)CSc2nnc(N)s2)c1,0,4,-30,0,-4,0
COc1ccc(Cn2nnnc2C(c2ccccc2OC)N2CCC(C(N)=O)CC2)cc1 (stereo unspecified),6,2,-15,-13,6,0
CCN(C[C@H]1N[C@@](Cc2ccccc2)(C(=O)OC)[C@H]2C(=O)N(C)C(=O)[C@@H]12)C(=O)C1CCCCC1,.,7,.,.,.,.
O=C1NN(c2ccccc2)C(=O)/C1=C/c1ccc(Sc2cccc3ccccc23)o1,13,4,-41,51*,7,-3
c1cc(C(c2nnnn2C2CCCCC2)N2CCN3CCCC3C2)ccn1 (stereo unspecified),39,28,-25,-3,37*,12
O=C1CCCC2=C1C(c1cn(-c3ccccc3)nc1-c1cccs1)c1c([nH]c(=O)[nH]c1=O)N2 (stereo unspecified),11,-1,50,62*,1,0
CCOc1ccc(C(Nc2cccnc2)c2cc(Cl)c3cccnc3c2O)cc1 (stereo unspecified),28,-6,95*,96*,17,-5
COc1ccc(C)cc1S(=O)(=O)N(C)CC(=O)NCc1ccco1,8,5,94*,12,10,1
COc1ccc(C(c2c(O)cc(C)oc2=O)c2c(O)cc(C)oc2=O)cc1,-3,4,20,76*,-3,0
CCn1c(SCC(=O)N2CCOCC2)nc2oc3c(Cl)cc(Cl)cc3c(=O)c2c1=O,21,3,-66,54*,18,0
SMILES,MCL1 BIM primary,GLD-1 TGE inh,Mcl1-Bid inh,Mcl1 Noxa PPI,BCLXL inh,Mcl-1 Bim block
CCCCCCn1cnc2c(c1=O)c1nc3ccccc3nc1n2/N=C/c1ccco1,.,.,58*,39,.,-1
COc1ccc(OC)c(NC(=O)NCc2cccnc2)c1,0,5,.,.,7,.
CCCOc1ccc(C(=O)Nc2ccc3c(c2)OCCO3)cc1,0,0,.,.,-2,.
CN(C)S(=O)(=O)c1cccc(NC(=O)c2cc3c(=O)n4ccccc4nc3s2)c1,-1,4,69*,-83,4,-2
CCCCc1nnc(NC(=O)c2ccccc2OCc2c(C)noc2C)s1,13,5,.,.,7,.
CC(=O)c1ccc(NC(=O)C(C)OC(=O)C2CCN(c3ccc(C(F)(F)F)cn3)CC2)cc1 (stereo unspecified),-23,0,.,.,-19,.
O=C(CN1CCN(S(=O)(=O)c2ccccc2F)CC1)NCC1(N2CCOCC2)CCCCC1,-4,-6,.,.,-7,.
C#CCOCCOCCOCCNc1nc(N2CCN(C(=O)C([C@@H](C)CC)n3cc(C(N)CC(C)C)nn3)CC2)nc(N2CCN(C(=O)[C@H](CCC(=O)O)n3cc(C(N)[C@H](C)CC)nn3)CC2)n1 (stereo partly specified),2,3,7,37,1,-2
COc1ccccc1N1CCN(S(=O)(=O)c2cc(-c3cc(C)no3)ccc2C(C)C)CC1,1,-8,.,.,2,.
Cc1ccc2nc(-c3ccc(N4C(=NC(=O)CCC(=O)O)SC5CS(=O)(=O)CC54)cc3)sc2c1 (stereo unspecified),7,-3,-11,55*,9,-6
CCc1nnc(NC(=O)c2ccc(Cl)nc2)s1,9,-3,-14,20,-3,-5
CC(C)=C1C(=O)NN(c2ccc(C)c(Cl)c2)C1=O,1,4,-20,-13,3,45*
CCN(CC)C(=O)c1c[nH]c2ccc(S(=O)(=O)Nc3cc(C)cc(C)c3)cc2c1=O,7,4,55*,23,5,-2
CCOC(=O)CC(=O)CSC1=C(C#N)C(c2ccccc2OC)CC(=O)N1 (stereo unspecified),-9,2,0,11,31*,-2
O=c1cc(O)c2sc(Nc3ccc(Cl)c(F)c3)nc2[nH]1,-40,-15,-180,51*,-29,.
COc1ccc2c(C(=O)c3ccc(Cl)cc3)n(CCCC(N)=O)[n+]([O-])c2c1,12,5,.,.,8,.
COc1ccc(CNC(=O)COC(=O)/C=C/c2cccc(Cl)c2)cc1,.,1,.,.,.,.
O=C(CN1CCN(S(=O)(=O)c2ccccc2)CC1)Nc1ccc(Cl)c([N+](=O)[O-])c1,1,3,.,.,8,.
COC(=O)N(NC(=O)C(O)(c1ccccc1)c1ccccc1)c1ccccc1,-4,4,60*,16,1,-6
Cc1cc(NS(=O)(=O)c2ccc(NC(NC(=O)C(C(F)(F)F)C(F)(F)F)(C(F)(F)F)C(F)(F)F)cc2)no1,.,.,71*,40,.,1
CN1CCN(c2ccccc2NC(=O)c2ccc(-c3ccc(Cl)cc3Cl)o2)CC1,-3,8,-19,65*,0,1
CC(C)=CCc1c(O)cc2oc3c(CC=C(C)C)c(O)c(O)c(CC=C(C)C)c3c(=O)c2c1O,13,10,-51,60*,2,.
CC(=O)Nc1ccc(S(=O)(=O)NCC2CCC(C(=O)N3CC(C)CC(C)C3)CC2)cc1 (stereo unspecified),9,-1,.,.,7,.
CC1(OC(=O)C2CCCC2)C(=O)C=C2C=C(c3ccsc3)N(CCN3CCOCC3)C=C2C1=O (stereo unspecified),.,.,-107,-2,.,.
